The panel holds about 83,000 compounds, 20% with a hit somewhere; the sample as a whole holds those more often.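 Plates (96-well) were seeded with cells, treated with compound at one concentration, and incubated for 48 hours before percent growth was determined.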 Values without a mark were called inactive. The source made the active and inactive calls. Rule for the calls: active = growth percent below 10; inactive = the rest.

This experiment relates to KM12 colon. Kind of experiment: NCI-60 one-dose screen, 48 h (100 = growth as untreated, 0 = no growth, -100 = all killed). The following applies: 10 µM unless noted.
Take `Cc1[nH]c(-c2cc(N)ccc2Cl)c2c1C(=O)CCCC2`: the growth was 32.6%.
Take `COc1ccc(/C=C\c2cc(OC)c(OC)c(OC)c2)cc1OC(=O)c1cccc(Cn2cc(CCOC(=O)[C@H](N)Cc3cn(C)c4ccccc34)nn2)c1`: the growth was 5.51% (active).
As to `CC1CCNC(C)C1` (centres undefined), the growth is 106%.
As to `Clc1ccc2c(NCCNc3nc(N4CCOCC4)nc4ccccc34)ccnc2c1`, the growth was 13.3%.
The result for `CNC(=O)c1cc(Oc2ccc(NC(=O)Nc3ccc(Cl)c(SC)c3)c(F)c2)ccn1` reads 29.3%.
Consider `O=Nc1c(O)c(Cl)cc2ccccc12`, for which the growth was 79.5%.
In the case of `COc1ccc(-c2nc3ccc(-c4nc5ccc(N6CCN(c7ccncc7)CC6)cc5[nH]4)cc3[nH]2)cc1OC`, the growth was 92.8%.
For `COc1cc(/C=C/c2cc(O)c3cc(C(C)=O)c(=O)oc3c2)cc2c1O[C@]1(C)CC[C@@H](O)C(C)(C)[C@H]1C2`, the growth was 57.6%.
The result for `COc1ccc(/C=C/c2nc3ccccc3nc2/C=C/c2ccc(OC)cc2)cc1` reads 99.6%.
For the molecule `CN(C)CCCNc1c2ccccc2nc2ccccc12`, the growth is 97.3%.
On to `O=C(Nc1ccc(Cl)cc1)c1cc2cc(F)ccc2cc1O`, for which the growth was 12.3%.
Consider `Cc1ccc(C2=NN3C(C2)c2cc(Br)ccc2OC32CCN(Cc3ccccc3)CC2)o1` (centres undefined), for which the growth is 95.4%.
Regarding `O=C(CCN1C(=O)/C(=C/c2ccc(Cl)cc2)SC1=S)NCCCN1CCOCC1`, the growth was 104%.
With `C#CCOc1ccc2ncnc(N3CCN(C(=O)CCl)CC3)c2c1` the figure was 108% [8.25 µM]; with `Cc1ccc(C(SCC(N)C(=O)O)(c2ccccc2)c2ccc(C)cc2)cc1` (centres undefined), 2.64% (active).
In the case of `Cc1cc(Nc2ccc(C)c(Cl)c2)n2nc(C(F)(F)F)nc2n1`, the growth is 62%.
Regarding `COc1ccccc1NS(=O)(=O)c1ccc2oc(SC(C)C)nc2c1`, the growth was 98.7%.
With `CCN1CCN(c2nc(NCCCNc3ccnc4cc(Cl)ccc34)c3ccccc3n2)CC1` the figure was 29.3%; with `CCc1nnc(CNc2ccc(Cl)cc2)o1`, 101%.
Consider `CCOC(=O)c1c(C)oc2ncnc(N3CCN(C(=S)Nc4ccccc4)CC3)c12`, for which the growth is 96.4%.
For the molecule `C=C1c2nc3ccccc3n2C=C(c2cccc(Cl)c2)N1Cc1ccc(OC)cc1`, the growth was 13%.
For `COc1ccc(/C=C/C(=O)c2ccc(O)c(CN3CCN(c4cc5c(cc4F)c(=O)c(C(=O)O)cn5C4CC4)CC3)c2)cc1`, the growth was 24.8%.
Turning to `O=C1NC(=Nc2ccc(O)cc2)S/C1=C\c1cccc(Cl)c1`, the growth is 21.9%.
Turning to `N#Cc1c(-c2ccc(Cl)cc2)nc(N/N=C/c2cccc(Br)c2)nc1N1CCOCC1`, the growth is 94.9%.
As to `COc1ccc(N=Nc2nccs2)c(O)c1`, the growth was 33.3%.
For the molecule `O=C1/C(=C/C(Cl)=C/c2ccccc2)SC(=S)N1CCc1ccc(O)cc1`, the growth is -31.6% (active).
On to `COc1cc(/C=C/C(=O)c2cccnc2Nc2ccc(F)cc2)cc(OC)c1OC`, for which the growth is 24.6%.
With `O=C1Nc2ccc(Br)cc2C12Oc1ccccc1C1CC(c3ccc(F)cc3)=NN12` (centres undefined) the figure was 86.3%.
As for `CSc1nc(Nc2cccc(NC(=O)CCl)c2)c(C#N)c(-c2cccc([N+](=O)[O-])c2)n1`, the growth was 88.5%.
On to `c1csc(C2=NN3C(C2)c2ccccc2OC3c2ccncc2)c1` (centres undefined), for which the growth is 92.2%.
With `CCCn1c(=O)[nH]c(N)c([C@H]2c3ccccc3Oc3[nH]c(=O)n(CCC)c(=O)c32)c1=O`, the growth is 99.8%.
Regarding `COc1cccc(-c2nc3sccn3c2-c2ccnc(NCCCNS(=O)(=O)c3cccc(F)c3)c2)c1`, the growth is 23.2%.
For `CCCCC/C(C=C(C#N)C#N)=C/c1ccccc1`, the growth is 72.6%.
In the case of `C=C(C)C1CC(O)C2(C)CCCC3C2C1CC(C)C3(C)CC/C(C)=C/C(O)C1CCC(=O)c2c(OC)cc(OC)cc21` (centres undefined), the growth is 40.9%.
On to `O=C1CC(=NCC(=O)n2c(-c3ccccc3)nc3ccccc32)NN1`, for which the growth was 101%.
Consider `Clc1ccc2c(NCCCNc3nc(-n4ccnc4)nc4ccccc34)ccnc2c1`, for which the growth was 88.5%.
On to `CN(CCCCCl)P(=O)(OCc1ccc([N+](=O)[O-])o1)C(F)(F)c1ccc(CC(=O)NC[C@@H](O)/C=C\[C@@H](O)[C@H](CO)Cc2ccccc2)cc1` (some centres undefined), for which the growth is 85.5%.
Turning to `O=C1Nc2c(ccc(Cl)c2Cl)/C1=C\c1ccc(C(F)(F)F)cc1`, the growth was 71.2%.
As to `O=C1CSC(=S)N1CCc1ccc(O)cc1`, the growth is 8.84% (active).
